The text below walks through data of the emibetuzumab library of Makowski et al. (2022).

Some of the results follow. The hit rate among all sequences tested is not known here.

First the molecules themselves.
B1: VH:VL chains; a variant is named by its letters at X, in order (parent)
chain 1: QVQLVQSGAEVKKPGASVKVSCKASGYTFTDYXMHWVRQAPGQGLEWMGXVNPNXXXTTYNQKFEGRVTMTTDTSTSTAYMELRSLRSDDTAVYYCARXNXLDXWGQGTTVTVSS
chain 2: DIQMTQSPSSLSASVGDRVTITCSVSSSVSSIYLHWYQQKPGKAPKLLIYSTSNLASGVPSRFSGSGSGTDFTLTISSLQPEDFATYYCQVYSGYPLTFGGGTKVEIK

The test covers variants of B1. Put plainly: yeast display scFab, FACS + sequencing. Conditions: with MET. The gist of the method:
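Antigen binding was called positive for sequences present in both antigen-positive samples and negative for those present only in the input. These calls came from deep sequencing, in two replicates, of round-3 sorted and input populations from a heavy-chain CDR mutant scFab yeast surface library. The library was first enriched twice magnetically on HGFR-Fc-coated Protein A beads and then by FACS, gating the top 50% antigen-positive cells after 3 h labelling at room temperature with 1 nM HGFR-Fc plus anti-Myc in PBSB with 1% milk.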
With VEGTSDVV, the antigen binding call was “no binding”.

Regarding DTTGSAVA, the antigen binding call is “no binding”.

In the case of YKGEADGA, the antigen binding call is listed as “no binding”.

FKGGGFGA: the antigen binding call is recorded as “no binding”.

YEGGGDGA: the antigen binding call was “no binding”.

In the case of VKGGGYGA, the antigen binding call is “no binding”.

Regarding YKGGGAGA, the antigen binding call is listed as “binds”.

Turning to YKGGSAGA, the antigen binding call was “binds”.

For YTGATAGA, the antigen binding call is on record as “no binding”.

With YKGGGYGA, the antigen binding call is “binds”.

Turning to VKGGGFGA, the antigen binding call is “no binding”.

Take YRRRGAGF: the antigen binding call is “binds”.

On to YRTRGSGF, for which the antigen binding call is listed as “binds”.

As to YRRRGSGF, the antigen binding call is listed as “binds”.

Turning to YRRRGAWF, the antigen binding call was “binds”.

FTKASYVY: the antigen binding call was “no binding”.

For VEARGDWV, the antigen binding call was “no binding”.

On to STRKSYAA, for which the antigen binding call is on record as “no binding”.

For the variant STKAASWV, the antigen binding call is “no binding”.

Consider YRERGAAA, for which the antigen binding call is given as “binds”.

Take STGTGALA: the antigen binding call is reported as “no binding”.

On to VTGGDALA, for which the antigen binding call is on record as “no binding”.

Take FRERGALA: the antigen binding call is reported as “binds”.

Consider FRERGYGA, for which the antigen binding call is recorded as “no binding”.

As to FRERGDGA, the antigen binding call is listed as “no binding”.

For the variant YRERNAAA, the antigen binding call is reported as “no binding”.

As to FTGGDALA, the antigen binding call is listed as “binds”.

With YRERGALA, the antigen binding call is “binds”.

For the variant SGRGNSVD, the antigen binding call was “no binding”.

With VEEEGDVA, the antigen binding call was “no binding”.

In the case of STEEGDWV, the antigen binding call is listed as “no binding”.

As for AEGTNAGD, the antigen binding call is given as “no binding”.

In the case of VETGNDAV, the antigen binding call was “no binding”.

For FRERGAAA, the antigen binding call was “binds”.

For the variant FRGRGALA, the antigen binding call is “binds”.

Turning to YRERGSAA, the antigen binding call is listed as “binds”.

In the case of FRERNAAA, the antigen binding call is “no binding”.

Take FEEGTDWY: the antigen binding call is “no binding”.

As for DGGKNDAV, the antigen binding call is on record as “no binding”.

As for YGETGFGS, the antigen binding call was “no binding”.

As for YRARSFGS, the antigen binding call is given as “binds”.

On to DRAGDAGY, for which the antigen binding call is reported as “no binding”.

For YAAGSFGY, the antigen binding call is listed as “no binding”.

Turning to SRARDFGY, the antigen binding call is recorded as “no binding”.

For the variant YRARSFGD, the antigen binding call is recorded as “no binding”.

For the variant YRAGGFGY, the antigen binding call was “binds”.

For YRAGGFGS, the antigen binding call is on record as “binds”.

Regarding YRAGGAGY, the antigen binding call is on record as “binds”.

Turning to SEARSSGF, the antigen binding call was “no binding”.

For the variant YATEAFSD, the antigen binding call is on record as “no binding”.

Turning to YAKGDDAS, the antigen binding call was “no binding”.

With DEGGGDGA, the antigen binding call is given as “no binding”.

On to DAGKSDWY, for which the antigen binding call is recorded as “no binding”.

Take YAEESDVA: the antigen binding call is “no binding”.

For the variant DTGTGALV, the antigen binding call is “no binding”.

In the case of YRARGYVY, the antigen binding call is reported as “no binding”.

As to YRAGGVGS, the antigen binding call was “binds”.

As to YRARGSGY, the antigen binding call is on record as “binds”.

In the case of YRARGAGY, the antigen binding call is reported as “binds”.

Turning to YRAGGYGY, the antigen binding call is listed as “binds”.
